# Assay results taken from PubChem BioAssay (NCATS).
# Records with an inconclusive call do not appear. A call without a number means that no potency is given here. Calls of active or inactive are those of the source. The call rests on the fitted dose curve; in most records, active means well fitted inhibition curve with a large enough effect; inconclusive means small, poorly fitted or top-dose-only effect; inactive means flat fitted curve, though single readings scatter.
# Test system: CP268
# Experiment: qHTS profiling for inhibitors of Plasmodium falciparum proliferation (AID 504749); further: nearly all actives have a fitted effect of over 60% in size
# Conditions: P. falciparum in erythrocytes, SYBR Green DNA, 72 h; series mostly up to 28.7 µM
# Outline: (§1)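 Parasite proliferation within erythrocytes, 72 h exposure. Endpoint: SYBR Green I fluorescence after overnight lysis at room temperature. Controls: 0.29 uM artemisinin, DMSO.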
# Potency means the concentration at half of the fitted maximal effect.
row,SMILES,Potency
1,COc1cc(-c2ccc(-[n+]3nc(-c4ccccc4)nn3-c3ccc([N+](=O)[O-])cc3)c(OC)c2)ccc1-[n+]1nc(-c2ccccc2)nn1-c1ccc([N+](=O)[O-])cc1,16.9 µM (active)
2,CCCCC(CC)COC(=O)CC(C(=O)OCC(CC)CCCC)S(=O)(=O)O (stereo not drawn),inactive
3,O=C(Nc1ccc(Br)cc1)c1cc(Br)c(Br)s1,12 µM (active)
4,O=S(=O)(O)c1cc(O)c2c(N=Nc3ccc(Nc4ccccc4)c4c(S(=O)(=O)O)cccc34)cc(S(=O)(=O)O)cc2c1,inactive
5,CC1=C(/C=C/C(C)=C/C=C/C(C)=C/CO)C(C)(C)CCC1,inactive
6,CCNC(=O)[C@@H]1CCCN1C(=O)[C@H](CCCN=C(N)N)NC(=O)[C@H](CC(C)C)NC(=O)[C@@H](Cc1c[nH]c2ccccc12)NC(=O)[C@H](Cc1ccc(O)cc1)NC(=O)[C@H](CO)NC(=O)[C@H](Cc1c[nH]c2ccccc12)NC(=O)[C@H](Cc1cnc[nH]1)NC(=O)[C@@H]1CCC(=O)N1,8.49 µM (active)
7,O=CCCCC=O,inactive
8,CCCCC(=O)O[C@]1(C(=O)CO)[C@H](C)C[C@H]2[C@@H]3CCC4=CC(=O)C=C[C@]4(C)[C@@]3(F)[C@@H](O)C[C@@]21C,inactive
9,CC1=C(/C=C/C(C)=C/C=C/C(C)=C/C=C/C=C(C)/C=C/C=C(C)/C=C/C2=C(C)C(=O)CCC2(C)C)C(C)(C)CCC1=O,inactive
10,CN1C(=O)CN2CCc3ccccc3C2c2cc(Cl)ccc21 (stereo not drawn),inactive
11,CC(C)N=c1cc2n(-c3ccc(Cl)cc3)c3ccccc3nc-2cc1Nc1ccc(Cl)cc1,inactive
12,O=C(O)c1cc(=O)c2c3nc4ccccc4oc-3cc(=O)c2[nH]1,inactive
13,C=C1C(=CC=C2CCC[C@@]3(C)[C@@H]2CC[C@H]3[C@H](C)CCCC(C)C)C[C@@H](O)C[C@@H]1O,inactive
14,Cc1cn([C@H]2C[C@H](O)[C@@H](CO)O2)c(=O)[nH]c1=O,inactive

# Test system: CP269
# Experiment: as above
# Conditions: P. falciparum in erythrocytes, SYBR Green DNA, 72 h; series mostly up to 28.7 µM
# Outline: as §1
row,SMILES,Potency
1,CC(C)=O,inactive
2,CCCCC(CC)COC(=O)CC(C(=O)OCC(CC)CCCC)S(=O)(=O)O (stereo not drawn),inactive
3,CCN(CC)CCOc1ccc(-c2nc3cc(Cl)ccc3s2)cc1,inactive
4,CCNC(=O)[C@@H]1CCCN1C(=O)[C@H](CCCN=C(N)N)NC(=O)[C@H](CC(C)C)NC(=O)[C@@H](Cc1c[nH]c2ccccc12)NC(=O)[C@H](Cc1ccc(O)cc1)NC(=O)[C@H](CO)NC(=O)[C@H](Cc1c[nH]c2ccccc12)NC(=O)[C@H](Cc1cnc[nH]1)NC(=O)[C@@H]1CCC(=O)N1,7.57 µM (active)
5,CN(C)CCCN1c2ccccc2C(C)(C)c2ccccc21,inactive
6,NC1C2CN(c3nc4c(cc3F)c(=O)c(C(=O)O)cn4-c3ccc(F)cc3F)CC12 (stereo not drawn),6.75 µM (active)
7,O=CCCCC=O,inactive
8,CCCCC(=O)O[C@]1(C(=O)CO)[C@H](C)C[C@H]2[C@@H]3CCC4=CC(=O)C=C[C@]4(C)[C@@]3(F)[C@@H](O)C[C@@]21C,inactive
9,CCOC(=O)C1=C(C)NC(C)=C(C(=O)OCC)C1c1ccccc1C=CC(=O)OC(C)(C)C,15.1 µM (active)
10,CC1=C(/C=C/C(C)=C/C=C/C(C)=C/C=C/C=C(C)/C=C/C=C(C)/C=C/C2=C(C)C(=O)CCC2(C)C)C(C)(C)CCC1=O,inactive
11,CN1C(=O)CN2CCc3ccccc3C2c2cc(Cl)ccc21 (stereo not drawn),inactive
12,CC(C)N=c1cc2n(-c3ccc(Cl)cc3)c3ccccc3nc-2cc1Nc1ccc(Cl)cc1,inactive
13,CC[C@@]1(O)C(=O)OCc2c1cc1n(c2=O)Cc2cc3c([N+](=O)[O-])cccc3nc2-1,10.7 µM (active)
14,O=C(O)c1cc(=O)c2c3nc4ccccc4oc-3cc(=O)c2[nH]1,inactive
15,C=C1C(=CC=C2CCC[C@@]3(C)[C@@H]2CC[C@H]3[C@H](C)CCCC(C)C)C[C@@H](O)C[C@@H]1O,inactive
16,C#C[C@]1(O)CC[C@H]2[C@@H]3CCC4=CCCC[C@@H]4[C@H]3C(=C)C[C@@]21CC,inactive
17,Cc1cn([C@H]2C[C@H](O)[C@@H](CO)O2)c(=O)[nH]c1=O,inactive
18,COC(=O)C1=C(C#N)NC(C)=C(C(=O)OC(C)C)C1c1cccc([N+](=O)[O-])c1 (stereo not drawn),13.5 µM (active)

# Test system: CP286
# Experiment: as above
# Conditions: P. falciparum in erythrocytes, SYBR Green DNA, 72 h; series mostly up to 28.7 µM
# Outline: as §1
row,SMILES,Potency
1,CC(C)=O,inactive
2,CCNC(=O)[C@@H]1CCCN1C(=O)[C@H](CCCN=C(N)N)NC(=O)[C@H](CC(C)C)NC(=O)[C@@H](Cc1c[nH]c2ccccc12)NC(=O)[C@H](Cc1ccc(O)cc1)NC(=O)[C@H](CO)NC(=O)[C@H](Cc1c[nH]c2ccccc12)NC(=O)[C@H](Cc1cnc[nH]1)NC(=O)[C@@H]1CCC(=O)N1,3.16 µM (active)
3,CN(C)CCCN1c2ccccc2C(C)(C)c2ccccc21,inactive
4,CCCCCC(CC)COC(=O)CC(C(=O)OCC(CC)CCCC)S(=O)(=O)O (stereo not drawn),inactive
5,O=CCCCC=O,inactive
6,CCCCC(=O)O[C@]1(C(=O)CO)[C@H](C)C[C@H]2[C@@H]3CCC4=CC(=O)C=C[C@]4(C)[C@@]3(F)[C@@H](O)C[C@@]21C,inactive
7,CC1=C(/C=C/C(C)=C/C=C/C(C)=C/C=C/C=C(C)/C=C/C=C(C)/C=C/C2=C(C)C(=O)CCC2(C)C)C(C)(C)CCC1=O,inactive
8,CN1C(=O)CN2CCc3ccccc3C2c2cc(Cl)ccc21 (stereo not drawn),inactive
9,CC(C)N=c1cc2n(-c3ccc(Cl)cc3)c3ccccc3nc-2cc1Nc1ccc(Cl)cc1,3.55 µM (active)
10,CCOC(=O)C1=CC2(CC)CCCN3CCc4c(n1c1ccccc41)C32 (stereo not drawn),11.2 µM (active)
11,CC[C@@]1(O)C(=O)OCc2c1cc1n(c2=O)Cc2cc3c([N+](=O)[O-])cccc3nc2-1,4.47 µM (active)
12,COC(=O)[C@H]1[C@H]2CC3c4[nH]c5ccccc5c4CCN3C[C@@H]2CC[C@@H]1O (stereo partly drawn),inactive
13,CCCCCCOc1ccc(C(=N)N(CCCC)CCCC)c2ccccc12,2.82 µM (active)
14,CN=C(NC#N)Nc1ccc(C2=NNC(=O)C[C@@H]2C)cc1,inactive
15,Cc1cn([C@H]2C[C@H](O)[C@@H](CO)O2)c(=O)[nH]c1=O,inactive
16,COC(=O)C1=C(C#N)NC(C)=C(C(=O)OC(C)C)C1c1cccc([N+](=O)[O-])c1 (stereo not drawn),10 µM (active)
